Shown are actives, neighbours in structure and some others; about 3.4% of the full set was active somewhere.
hcDAF12 agonist = H. contortus DAF-12 activation, primary screen | AID 652067 | hit rate 1.4% among 370,000 | HEK293 hcDAF-12 lit1-tk-luc reporter, luminescence; 0% DMSO, 100% Δ7-dafachronic acid | activation, % at 6.8 µM;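 active = activation above the mean of all tested compounds plus 3 SD, cut at about 5.5% in these data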
NF-kB expr up = compounds increasing NF-kB expression in human neuronal cells. hit rate 1.6% among 190,000. fold change at 12.5 µM. AID 1239. NF-kB reporter expression; hits give high values; in the data active = fold change above about 3.3
APP 5'UTR act = APP 5'UTR luciferase reporter activation; SH-SY5Y APP 5'UTR luciferase reporter, luminescence; zero percent = DMSO vehicle wells; hit rate 1% among 190,000; AID 1276; activation, % at 2 µM;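 active = activation above a set limit, based on mean plus 3 SD of controls, cut at about 140% in these data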
hgDAF12 agonist = hgDAF-12 agonism, primary luciferase screen | HEK293 GAL4-hgDAF12 UAS-luciferase reporter, agonist luminescence; normalized to butyrate control | activation, % at 6.8 µM | hit rate 1.8% among 370,000;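 active = activation above a cutoff set at the mean of all screened compounds plus 3 SD, cut at about 10% in these data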
ssDAF-12 act = activates DAF-12 receptor from parasite S. stercoralis. HEK293 ssDAF-12/GRIP1 lit1-tk-luc reporter, luminescence; % of 3 µM dafachronic acid response. hit rate 1% among 370,000. AID 652126. activation, % at 6.8 µM;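 active = activation above the mean over all tested compounds plus 3 SD, cut at about 0.9% in these data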
hgDAF12 ag = hgDAF-12 agonism, confirmation assay. activation, % at 6.8 µM. shares compounds with hgDAF12 agonist. HEK293 GAL4-hgDAF12 luciferase reporter, agonist mode; percent of butyrate response. hit rate 80% among 3,300;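 active = mean activation over triplicate wells above the hit cutoff derived from the earlier primary screen, cut at about 11% in these data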
LXRb DAF12 ctr = LXR-beta agonism as DAF-12 counter-screen | shares compounds with hgDAF12 agonist | HEK293 Gal4-LXR luciferase reporter, 24 h | activation, % at 6.8 µM | 3,300 tested, under 10 active | AID 743051;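 active = mean activation of the triplicate above a set limit carried over from the primary screen, none filed active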
Target sequence (P55055 whole entry, looked up, the tested form may be a part): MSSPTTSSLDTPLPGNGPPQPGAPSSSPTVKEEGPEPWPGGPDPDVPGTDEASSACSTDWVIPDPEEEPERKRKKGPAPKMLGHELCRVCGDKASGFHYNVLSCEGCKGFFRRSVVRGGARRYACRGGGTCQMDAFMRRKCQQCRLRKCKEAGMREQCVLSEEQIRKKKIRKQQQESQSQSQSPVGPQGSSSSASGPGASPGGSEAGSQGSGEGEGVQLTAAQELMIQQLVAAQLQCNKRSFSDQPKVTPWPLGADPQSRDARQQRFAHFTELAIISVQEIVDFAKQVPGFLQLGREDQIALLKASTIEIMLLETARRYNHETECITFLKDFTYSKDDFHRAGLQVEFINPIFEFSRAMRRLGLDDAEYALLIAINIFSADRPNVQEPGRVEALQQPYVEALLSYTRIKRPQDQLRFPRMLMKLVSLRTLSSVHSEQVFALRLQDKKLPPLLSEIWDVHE
Of the large screens only hits and unclear results are named; the others gave an inactive call (follow-up assays come after a bar, where shown).

Nc1c(OS(=O)(=O)c2ccccc2)cccc1OS(=O)(=O)c1ccccc1	hgDAF12 agonist 18 (no result: NF-kB expr up, APP 5'UTR act) | hgDAF12 ag 14 | LXRb DAF12 ctr inactive
CSCCC(NC(=O)c1cccc([N+](=O)[O-])c1)c1nc2ccccc2[nH]1 (configuration not stated)	none
C[C@H]1CCCN1c1ccc2c(c1)O[C@@H]1CCN(C1)S2(=O)=O	none (no result: NF-kB expr up, APP 5'UTR act)
Cc1cc(/C=N/NC(=O)c2ccccc2F)c(C)n1-c1ccccc1	hgDAF12 agonist 13.6 | hgDAF12 ag 17.2 | LXRb DAF12 ctr inactive
COc1cc(/C=N/OCC(=O)Nc2cc(C)cc(C)c2)ccc1OCc1ccc(Cl)cc1	NF-kB expr up 4.1, hgDAF12 agonist 16 | hgDAF12 ag inactive | LXRb DAF12 ctr inactive
Cc1ccc(CNC(=O)O[C@H]2CC[C@@]34CCCN3C(=O)CCC[C@H]4[C@H]2C)o1	none (no result: NF-kB expr up, APP 5'UTR act)
COc1ccc(-c2nnc(-c3ccc(N(C)C)cc3)o2)cc1	none
CN(C)c1ccc(NC(=O)/C=C/c2ccccc2Cl)cc1	hgDAF12 agonist 18 | hgDAF12 ag 14 | LXRb DAF12 ctr inactive
Cc1ccc(NC(=O)Cc2ccsc2)cc1Cl	none (no result: NF-kB expr up, APP 5'UTR act)
O=C(Nc1ccn(Cc2ccccc2)n1)c1ccc(F)cc1	hgDAF12 agonist 17.0 | hgDAF12 ag 12.8 | LXRb DAF12 ctr inactive
COc1cc(OC)c(C2=NOC(C(=O)N3CCN(C(=O)c4ccco4)CC3)C2)cc1Cl (configuration not stated)	none
Cc1cccc(NC(=O)c2cccc3c2-c2ccccc2C3=O)c1C	none (no result: NF-kB expr up, APP 5'UTR act)
CC(=O)N1CCc2cc(N=NC3=C(O)CC(C)(C)CC3=O)ccc21	hgDAF12 agonist 14.9 | hgDAF12 ag 16.9 | LXRb DAF12 ctr inactive
COc1cc(OC)cc(OC(=O)C2CCN(C3=NS(=O)(=O)c4ccccc43)CC2)c1	none (no result: NF-kB expr up, APP 5'UTR act)
COc1ccc(CC(=O)NCC(=O)N/N=C/c2ccc(C)o2)cc1	none
Cc1ccc2nc(-c3ccc(NC(=O)CNC4CC4)cc3)sc2c1	NF-kB expr up 5.33, APP 5'UTR act 199.0, hgDAF12 agonist 21.4, ssDAF-12 act 2.4 | hgDAF12 ag 15.4 | LXRb DAF12 ctr inactive
c1csc(-c2nnc(-c3ccc(N4CCOCC4)cc3)o2)c1	hcDAF12 agonist 5.8, NF-kB expr up 3.4, hgDAF12 agonist 15 | hgDAF12 ag 19 | LXRb DAF12 ctr inactive
O=C(Nc1nc2c(s1)C(=O)CCC2)c1ccccc1	APP 5'UTR act 148, hgDAF12 agonist 16 | hgDAF12 ag 17 | LXRb DAF12 ctr inactive
COc1ccc(-c2cn3c(C)c(C(=O)NC(C)(C)C)sc3n2)cc1	hcDAF12 agonist 6.0, hgDAF12 agonist 18 (no result: NF-kB expr up, APP 5'UTR act) | hgDAF12 ag 12 | LXRb DAF12 ctr inactive
COc1ccc(-n2c(C)cc(/C=C(\C#N)C(=O)NCc3ccco3)c2C)cc1	none
COc1ccccc1Cc1c(-c2ccccc2)nc2ccc(C)cn12	hgDAF12 agonist 17 (no result: NF-kB expr up, APP 5'UTR act) | hgDAF12 ag inactive | LXRb DAF12 ctr inactive
O=C(CN(C1CC1)S(=O)(=O)c1ccc(S(=O)(=O)N2CCCCCC2)cc1)Nc1ccccc1	none
Cc1cc(NC(=O)CN2CCCCC2)no1	hgDAF12 agonist 14 | hgDAF12 ag inactive | LXRb DAF12 ctr inactive
O=C(OCC#CCSc1nnc(-c2cccc3ccccc23)o1)c1ccc(OC(F)F)cc1	none (no result: NF-kB expr up, APP 5'UTR act)
COC(=O)[C@]12C[C@H](CC(=O)N3CCSCC3)C(=O)N(Cc3cccc4ccccc34)C1=C[C@H](C(C)C)O[C@@H]2C1CC1	none (no result: NF-kB expr up, APP 5'UTR act)
COC(=O)c1cc(C)oc1C	none (no result: NF-kB expr up, APP 5'UTR act)
O=c1cc(N2CCN(c3ccccc3Cl)CC2)[nH]c(=O)n1Cc1ccc(F)cc1	none (no result: NF-kB expr up, APP 5'UTR act)
Nc1nc(-c2ccc(-c3ccccc3)cc2)cs1	NF-kB expr up 7.9, APP 5'UTR act 179, hgDAF12 agonist 19 | hgDAF12 ag 20 | LXRb DAF12 ctr inactive
COC(=O)c1cc2c(c3c4ccccc4n(S(=O)(=O)c4cccc(C)c4)c13)C(=O)N(Cc1ccc(N(C)C)cc1)C2	none (no result: NF-kB expr up, APP 5'UTR act)
COc1ccc2c(c1)C(C)=CC(C)(C)N2S(=O)(=O)c1ccc(C)cc1	none
O=C(NCCc1ccccc1)c1cc(-c2ccco2)on1	hcDAF12 agonist 5.6, NF-kB expr up 5.8, hgDAF12 agonist 46 | hgDAF12 ag 53 | LXRb DAF12 ctr inactive
CC(C)Cc1nnc(NC(=O)CCC(=O)Nc2ccccc2)s1	none (no result: NF-kB expr up, APP 5'UTR act)
COc1ccccc1C(=O)OCCc1ccccc1	hcDAF12 agonist 6.2, hgDAF12 agonist 16.8, ssDAF-12 act 0.9 (no result: NF-kB expr up, APP 5'UTR act) | hgDAF12 ag 11.5 | LXRb DAF12 ctr inactive
Cc1ccc2nc(-c3ccc(NC(=O)CSc4nnc(Cc5cccs5)n4C)cc3)sc2c1	hgDAF12 agonist 13.5 (no result: NF-kB expr up, APP 5'UTR act) | hgDAF12 ag 15.6 | LXRb DAF12 ctr inactive
Cc1ccc2nc(-c3ccc(NC(=O)CSc4nc(N)cc(=O)[nH]4)cc3)sc2c1	hgDAF12 agonist 25.4 (no result: NF-kB expr up, APP 5'UTR act) | hgDAF12 ag 18.3 | LXRb DAF12 ctr inactive
COC(=O)[C@]12C[C@H](CC(=O)N3CCCC3)C(=O)N(Cc3ccccc3)C1=C[C@H](COCc1ccccc1)O[C@@H]2C	none (no result: NF-kB expr up, APP 5'UTR act)
C=CCOC(=O)N[C@H](c1cccc(OC)c1)[C@H](C)/C=C/CC(=O)OC	none (no result: NF-kB expr up, APP 5'UTR act)
CCC(=O)Nc1cccc(NC(=S)NC(=O)c2ccc(C)cc2)c1	hgDAF12 agonist 14 | hgDAF12 ag 16 | LXRb DAF12 ctr inactive
CC1CCc2c(sc(NC(=O)C3CCCO3)c2C#N)C1 (configuration not stated)	NF-kB expr up 4.6, APP 5'UTR act 144, hgDAF12 agonist 20 | hgDAF12 ag 10 | LXRb DAF12 ctr inactive
COc1ccc(-c2csc(N=C(N)N)n2)cc1	hgDAF12 agonist 16 | hgDAF12 ag 11 | LXRb DAF12 ctr inactive
CCc1cc(C(=O)NNC(=S)NCc2ccccc2)cs1	none
CCn1c(Cc2cccs2)nnc1SCC(=O)Nc1ccc(OCc2ccccc2)cc1	none (no result: NF-kB expr up, APP 5'UTR act)
O=C1OC(c2ccccc2)=C/C1=C/N1CCOCC1	none
CC(=Nc1ccc(C)cc1C)c1sc2ccccc2c1O	hcDAF12 agonist 5.7, NF-kB expr up 4.79, APP 5'UTR act 153.5, hgDAF12 agonist 21.0, ssDAF-12 act 1.9 | hgDAF12 ag 24.1 | LXRb DAF12 ctr inactive
CCOc1ccc(-c2n[nH]c(C(=O)NN)c2C)cc1	hgDAF12 agonist 16 | hgDAF12 ag inactive | LXRb DAF12 ctr inactive
O=C(N/N=C/c1cn(-c2ccccc2)nc1-c1cc2ccccc2o1)c1c[nH]c2ccccc12	APP 5'UTR act 187, hgDAF12 agonist 19 (no result: NF-kB expr up) | hgDAF12 ag 13 | LXRb DAF12 ctr inactive
COC(=O)N/N=C/c1c[nH]c2ccccc12	none
COC(=O)C[C@@H]1CC[C@H]2[C@H](COc3ccc(NC(=O)Nc4ccc(C#N)cc4)cc3C(=O)N2C)O1	none (no result: NF-kB expr up, APP 5'UTR act)
CCCCNC(=S)N/N=C/c1cc(C)ccc1C	none

Source: PubChem BioAssay (several laboratories)
